From PubChem BioAssay
This is a sample that favours compounds with a hit; in the whole collection about 1.7% have one here.
GLP1R inv ag: acts as inverse agonist at human GLP-1 receptor; AID 624417; P43220; HEK293 GLP-1R CRE-luciferase, luminescence, 24 h; GLP-1R form is constitutively active; 410,000 compounds, 1.6% hits; Potency, µM (highest dose often 38.3 µM), for inactives: top-dose activity change, negative = inhibition, hits mostly inhibitors; also: % is scaled to controls: 0 for no effect and ±100 for the full control effect; nearly all actives have a fitted effect of over 55% in size
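Constitutively active GLP-1R drives a cAMP-responsive luciferase in stably transfected HEK293 cells; test compounds are added after overnight (12 h) attachment and left 24 hr, and signal loss in luminescence marks inhibition.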
HEK293 tox: cytotoxicity counter-screen for GLP-1 receptor inverse agonists | Potency, µM (highest dose often 38.3 µM), inactives show at the top dose activity change, negative = inhibition, most hits filed as inhibitors | 410,000 compounds, 0.13% hits | HEK293 cAMP-luciferase reporter cells, luminescence, 24 h;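 also: loss of luciferase light is scored as toxicity; % is scaled to controls: 0 for no effect and ±100 for the full control effect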
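MLSMR compounds, 24 hr on cells at 37 deg C/5% CO2; luminescence after luciferase reagent (12 min RT). Inhibition counted as the undesired cytotoxic outcome.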
GLP-1R agonist: activates the human GLP-1 receptor | P43220 | HEK293 GLP-1R CRE-luciferase, luminescence, 4-6 h; cells express a hypersensitive GLP-1R form | Potency, µM (top dose mostly 45.6 µM), for the others: top-dose activation, hits mostly activators | 380,000 compounds, 0.007% hits | AID 624172; also: % of control where 0% means no effect
PTHR1 ag: PTHR1 (human) receptor agonism | Q03431 | HEK293 GP2 PTHR1 cells, GloSensor cAMP luminescence, 1 h | Potency, µM (doses to about 115 µM), without a hit: at the highest dose activation, most hits filed as activators | 410,000 compounds, 0.075% hits | AID 743266; also: nearly all actives have a fitted effect of over 55% in size
Target sequence (Q03431 whole entry, looked up): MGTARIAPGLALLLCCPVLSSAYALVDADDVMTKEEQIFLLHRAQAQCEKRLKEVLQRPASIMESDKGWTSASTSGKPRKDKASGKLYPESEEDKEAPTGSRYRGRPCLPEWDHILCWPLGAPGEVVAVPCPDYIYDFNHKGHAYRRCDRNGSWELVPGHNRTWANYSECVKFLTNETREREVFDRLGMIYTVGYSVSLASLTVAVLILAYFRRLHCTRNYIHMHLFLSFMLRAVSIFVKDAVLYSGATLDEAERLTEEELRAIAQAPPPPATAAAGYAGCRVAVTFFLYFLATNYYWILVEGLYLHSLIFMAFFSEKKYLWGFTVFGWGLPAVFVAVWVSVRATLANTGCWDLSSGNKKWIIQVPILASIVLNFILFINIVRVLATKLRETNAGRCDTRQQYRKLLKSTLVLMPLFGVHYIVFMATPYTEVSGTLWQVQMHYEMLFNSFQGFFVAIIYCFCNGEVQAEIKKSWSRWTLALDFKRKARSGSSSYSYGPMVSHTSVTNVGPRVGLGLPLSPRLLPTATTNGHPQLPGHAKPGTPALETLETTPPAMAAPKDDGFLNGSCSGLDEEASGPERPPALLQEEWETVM
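HEK-293-derived GP2 cells expressing PTHR1 and a GloSensor cAMP reporter, 3,000/well, plated overnight, given luciferin plus IBMX (each 0.5 mM as added) for 1 h at 37 °C, then compound for 1 h at 37 °C. Luminescence was read after 15 min at room temperature.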
Numbers without * were called inactive; i = inactive; u = inconclusive; x = no result given; [ ] = dose if it differs, or a comment. Calls follow the shape of the dose curve; as a rule, active = well fitted curve in the direction sought with a large enough effect; inconclusive = small, poorly fitted or top-dose-only effect, or another doubt; inactive = no such curve, though single readings can be large; an effect the other way counts as inactive or inconclusive. Potency is read from the fitted curve at half-maximal effect.

SMILES	GLP1R inv ag	HEK293 tox	GLP-1R agonist	PTHR1 ag
COc1ccc(Nc2ncc(C(=O)Nc3ccc(F)cc3F)c3ccccc23)cc1	u	-9.2%	-2.4%	-13.1%
CCOC(=O)c1cc(-c2ccccc2)n(CCC(=O)NC2CCCCC2)c1C	10.5%	8.8%	x	-44.3%
CNS(=O)(=O)c1cn(CC(=O)N2CCN(c3ccc(C(C)=O)cc3)CC2)cc1S(=O)(=O)NC	17.1%	0.0%	x	i
CC1CCc2c(cc(-c3ccccc3)n2-c2ccc(C(=O)NC(C)C)cc2)C1 (stereo unspecified)	6.31µM*	-28.3%	x	-26.5%
Cc1ccc(C(=O)c2cn(CC(=O)Nc3ccc(C)cc3Cl)c3nc(C)ccc3c2=O)cc1	6.0%	-1.9%	x	u
Cc1ccc(C2Nc3ccccc3-n3c(-c4ccccc4)c4c(=O)n(C)c(=O)n(C)c4c32)cc1 (stereo unspecified)	21.8%	30.2%	x	i
O=C(CCCSc1nc(-c2ccco2)cc(C(F)(F)F)n1)Nc1ccc2c(c1)OCO2	10µM*	-4.1%	4.2%	i
Cc1ccc2c(c1)nnn2C1CCN(S(=O)(=O)c2ccc(C(=O)N3C(C)CCCC3C)cc2)CC1 (stereo unspecified)	3.98µM*	-8.9%	-0.4%	-57.2%
O=C(/C=C/c1ccccc1)CC(O)(c1ccccc1)C(F)(F)F (stereo unspecified)	11.2µM*	2.2%	-5.7%	-13.1%[57.5 µM]
CCN(CC)CCCN1CC(O)=C(c2nc3ccccc3s2)C1=N	11.2µM*	-5.2%	4.8%	i
CCCN1C(=O)C(Cc2nc3ccccc3c(=O)n2-c2ccc(OC)cc2)c2cc(C)ccc21 (stereo unspecified)	0.5%	1.1%	x	-48.1%
Cc1cc(N2CCCCC2)nc2ccc(NC(=O)c3cccc(F)c3)cc12	11.2µM*	u	x	-92.7%
Cn1c(N=Nc2ccccc2)nc2ccccc21	4.47µM*	10µM*	-20.1%	-0.9%
O=[N+]([O-])c1ccc(N/N=C2/CCCCC2c2ccccn2)cc1 (stereo unspecified)	1.26µM*	-2.5%	7.3%	-18.0%
Cc1[nH]n2c(=O)cc(C(C)(C)C)nc2c1-c1ccccc1	3.55µM*	u	-12.4%	-10.1%
C#CCN(C[C@@H]1[C@@H](OC(=O)NCc2ccco2)[C@@H](OC(=O)NCc2ccco2)Cn2c(=O)ccc(=O)n21)S(=O)(=O)c1ccc(C)cc1	10µM*	u	-4.5%	-87.8%
CN1CCN(CC(=O)Nc2nc(-c3ccccc3)cs2)CC1	u	5.8%	-0.1%	-21.4%
COc1cccc(CC(=O)Nc2cc(C(F)(F)F)ccc2N2CCCC2)c1	-21.1%	-14.8%	-6.6%	-82.5%
N/C(CCS(=O)(=O)c1ccc(Cl)cc1)=N\OC(=O)c1ccc(Cl)cc1	17.7%	3.3%	-0.5%	i
CCN(c1ccc(OC)cc1)S(=O)(=O)c1ccc(-c2cc(C)no2)s1	7.94µM*	-47.3%	19.6%	-7.7%
Cc1ccc(NS(=O)(=O)c2cc(NC(=O)C(C)Oc3ccccc3)ccc2C)c(C)c1 (stereo unspecified)	10µM*	9.5%	-2.3%	-62.6%
Cc1ccc(C(=O)N2CCN(Cc3cc(=O)n4nc(-c5ccccc5)sc4n3)CC2)cc1	8.1%	0.8%	x	-16.3%
O=C(Cc1ccccc1)NNc1ccc2ccccc2c1	0.562µM*	-15.4%	-0.9%	i
CC1=NN(c2ccccc2)C(=O)/C1=C\C=C1/N(C)c2ccccc2C1(C)C	u	-23.5%	6.8%	-22.2%
CCC(CC)NC(=O)c1ccccc1Oc1ccccc1	u	1.2%	2.5%	i
SMILES	GLP1R inv ag	HEK293 tox	GLP-1R agonist	PTHR1 ag
CCc1ccc(NC(=O)c2ccc3nc(N)sc3c2)cc1	u	-7.7%	12.1%	-13.6%
COc1ccc(-c2cccc(C3CC=CC4C3C(=O)N(Cc3ccccc3)C4c3ccc(C(F)(F)F)cc3)c2)cc1 (stereo unspecified)	u	11.1%	-1.5%	i
Cc1ccc(C(=O)N2CCc3cc(CNC(=O)CCc4ccccc4)ccc32)cc1	u	u	x	i
CCOc1ccc(NC(=O)c2cc(S(=O)(=O)NC3CCCCCC3)ccc2F)cc1	u	0.8%	x	-16.8%
OCCOCCNc1ncnc2c1c(-c1ccccc1)cn2-c1ccccc1	2.5%	-2.8%	27.4%	-0.2%
Cc1cccc(NC(=S)NNc2cccc(Cl)c2)c1	10µM*	-11.1%	8.5%	-1.3%
O=C(COc1ccccc1)Nc1cc(C(F)(F)F)ccc1N1CCCC1	12.6µM*	15.6%	3.1%	-38.6%[57.5 µM]
COc1ccc(NC(=O)Cn2c(CCC(=O)O)ccc2-c2ccccc2)cc1Cl	2.9%	6.6%	x	i
O=C(CCl)Nc1cccc(-c2cnc3ccccc3n2)c1	8.91µM*	u	-0.5%	-12.7%
COc1cc(SC)ccc1C(=O)Nc1ccc(Cl)cn1	2.24µM*	4.8%	-2.9%	-92.8%
CC(=O)N1CC(O)CC1C(=O)O (stereo unspecified)	x	x	6.9%	x
Cc1cc(C)c(S(=O)(=O)Nc2ccc(-c3ccc(N4CCCCC4)nn3)cc2)c(C)c1	u	-30.7%	x	-59.4%
Cc1cccc(N2CCN(C(=O)Cn3cnc4sc(C)c(S(=O)(=O)N5CCN(c6ncccn6)CC5)c4c3=O)CC2C)c1 (stereo unspecified)	u	-18.6%	-5.0%	-5.8%
Cc1ccc(OCC(O)CNC(C)c2ccccc2)cc1C (stereo unspecified)	5.01µM*	20.1%	0.9%	i
C=CCN(CC=C)C(=S)NC(=O)c1ccc(OC)cc1	u	0.631µM*	1.0%	i
Cc1ccccc1N1CC(C(=O)Nc2ccc(Br)cc2)CC1=O (stereo unspecified)	u	-9.3%	x	-3.6%
CN(C(=S)NC(=O)c1ccccc1Br)C1CCCCC1	10µM*	u	2.5%	i
Cc1ccc(NC(=O)C(C)Oc2ccccc2)cc1S(=O)(=O)N1CCCCCC1 (stereo unspecified)	12.6µM*	3.1%	3.1%	-29.5%
CCOc1ccc(C(=O)C(CCC(CN(C)C)C(=O)c2ccc(OCC)cc2)CN(C)C)cc1 (stereo unspecified)	1.58µM*	-22.0%	-6.1%	u
CCc1cccc2c1Sc1ccccc1CC2N1CCNCC1 (stereo unspecified)	8.91µM*	u	4.1%	-11.8%
CCOc1ccc(C(=O)N2CCN(Cc3cc(=O)n4nc(-c5ccccc5Cl)sc4n3)CC2)cc1	-7.3%	-9.2%	x	i
CCOc1ccccc1NC(=O)CSc1nc2ccccc2nc1N1CCOCC1	10µM*	6.1%	4.8%	-10.5%
Cc1cc(Cl)ccc1NC(=S)NCc1ccccc1	11.2µM*	-6.6%	3.4%	-2.7%[57.5 µM]
CCC(CC)C(=O)N(C)c1c(C)nc2c(OCc3cc(Cl)cc(Cl)c3)cccn12	11.2µM*	-0.6%	10.3%	i
CCN(CC)S(=O)(=O)c1cc(NC(=O)C2CCN(c3ncnc4sc(C)c(C)c34)CC2)ccc1Cl	2.51µM*	-4.2%	-22.8%	i
Cn1c(=O)n(C)c2cc(N3CCOCC3)c(NS(=O)(=O)c3ccc(Cl)cc3)cc21	30.3%	3.2%	x	u
